Experimental findings from publication PMC3218832 are described below.

Some targets named below: RELARELA (p65 homodimer) (Homo sapiens, UniProt Q04206 1-307); p50p50 homodimer (Homo sapiens, UniProt P19838 7-356); RELB subunit;p50 subunit (Homo sapiens;Homo sapiens, UniProt Q01201;P19838 120-401;7-356).
Experiment in all cases: protein binding microarray; high values mean tight binding
Holding throughout (conditions): dsDNA, one strand shown

For another test, the target named is T1, p52p52 homodimer (Homo sapiens, UniProt Q00653 4-332).
T1 sequence: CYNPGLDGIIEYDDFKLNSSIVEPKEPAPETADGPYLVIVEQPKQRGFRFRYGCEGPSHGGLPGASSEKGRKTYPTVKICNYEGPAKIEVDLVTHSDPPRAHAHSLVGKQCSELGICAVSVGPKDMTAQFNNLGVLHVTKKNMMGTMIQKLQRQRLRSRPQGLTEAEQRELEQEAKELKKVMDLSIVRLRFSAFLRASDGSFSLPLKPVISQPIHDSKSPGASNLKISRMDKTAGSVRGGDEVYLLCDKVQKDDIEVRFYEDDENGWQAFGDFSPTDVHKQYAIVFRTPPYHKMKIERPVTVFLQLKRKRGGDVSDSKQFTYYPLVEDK

The target in test [1] is RELA (p65) subunit of heterodimer;p50 subunit (Homo sapiens;Homo sapiens, UniProt Q04206;P19838 1-307;7-356).
The target in test [2] is RELA (p65) subunit of heterodimer;p52 subunit (Homo sapiens;Homo sapiens, UniProt Q04206;Q00653 1-307;4-332).
The next test deals with T2, RELB subunit;p52 subunit (Homo sapiens;Homo sapiens, UniProt Q01201;Q00653 120-401;4-332).
T2 sequence 1: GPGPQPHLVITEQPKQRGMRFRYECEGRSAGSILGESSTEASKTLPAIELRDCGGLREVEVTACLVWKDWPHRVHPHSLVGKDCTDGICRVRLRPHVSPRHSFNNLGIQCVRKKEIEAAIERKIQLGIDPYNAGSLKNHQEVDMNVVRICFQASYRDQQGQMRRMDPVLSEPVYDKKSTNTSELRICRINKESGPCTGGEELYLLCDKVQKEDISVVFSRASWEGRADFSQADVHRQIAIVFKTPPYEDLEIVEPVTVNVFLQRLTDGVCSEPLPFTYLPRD
T2 sequence 2: T1 sequence

Test [3] deals with C-Rel subunit;p50 subunit (Homo sapiens;Homo sapiens, UniProt Q04864;P19838 1-285;7-356).
Test [4] addresses T3, C-Rel subunit;p52 subunit (Homo sapiens;Homo sapiens, UniProt Q04864;Q00653 1-285;4-332).
T3 sequence 1: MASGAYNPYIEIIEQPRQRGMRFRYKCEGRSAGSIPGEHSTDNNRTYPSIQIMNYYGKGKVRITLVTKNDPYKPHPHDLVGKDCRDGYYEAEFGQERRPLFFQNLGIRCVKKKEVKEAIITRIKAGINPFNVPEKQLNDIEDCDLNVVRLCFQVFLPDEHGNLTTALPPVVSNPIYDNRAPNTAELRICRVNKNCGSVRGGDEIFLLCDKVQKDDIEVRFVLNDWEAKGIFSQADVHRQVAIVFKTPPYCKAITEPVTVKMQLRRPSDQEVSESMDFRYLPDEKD
T3 sequence 2: T1 sequence

Chain of p50p50 homodimer (P19838 7-356): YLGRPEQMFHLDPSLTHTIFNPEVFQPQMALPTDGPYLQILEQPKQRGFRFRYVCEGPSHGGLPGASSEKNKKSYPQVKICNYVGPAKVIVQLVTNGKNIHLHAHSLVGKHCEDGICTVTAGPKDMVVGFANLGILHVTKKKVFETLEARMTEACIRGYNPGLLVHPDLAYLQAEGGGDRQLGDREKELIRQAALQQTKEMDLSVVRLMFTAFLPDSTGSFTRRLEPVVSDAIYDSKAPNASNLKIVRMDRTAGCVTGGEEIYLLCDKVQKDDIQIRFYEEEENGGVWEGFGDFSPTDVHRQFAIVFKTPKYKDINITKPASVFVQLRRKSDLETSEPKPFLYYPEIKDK
Chain of RELARELA (p65 homodimer) (Q04206 1-307): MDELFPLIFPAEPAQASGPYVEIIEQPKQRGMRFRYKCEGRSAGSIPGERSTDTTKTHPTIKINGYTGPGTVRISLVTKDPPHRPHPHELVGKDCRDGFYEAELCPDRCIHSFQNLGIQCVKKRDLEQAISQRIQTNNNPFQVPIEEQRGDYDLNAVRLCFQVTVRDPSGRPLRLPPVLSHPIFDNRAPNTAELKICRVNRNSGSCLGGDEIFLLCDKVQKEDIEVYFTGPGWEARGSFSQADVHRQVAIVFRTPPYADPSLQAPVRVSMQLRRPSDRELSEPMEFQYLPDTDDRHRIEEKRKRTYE
Chain of RELA (p65) subunit of heterodimer;p50 subunit (Q04206 1-307, chain 1 of 2): as the sequence (Q04206 1-307) above
Chain of RELA (p65) subunit of heterodimer;p50 subunit (P19838 7-356, chain 2 of 2): as the sequence (P19838 7-356) above

Take GAATTCCTCCC: the binding signal in the test with RELARELA (p65 homodimer) was 0.897 z-score; with p50p50 homodimer it was -0.0187 z-score; with p52p52 homodimer, -0.00969 z-score; in test [1], 0.17 z-score; in test [2], 0.0178 z-score; with RELB subunit;p50 subunit, -0.14 z-score. Moreover, the binding signal with RELB subunit;p52 subunit was -0.0714 z-score; in test [3] it was 0.325 z-score; in test [4] it was 0.177 z-score.

AGAAATACCCT: the binding signal was determined as 0.554 z-score with RELARELA (p65 homodimer); 1.28 z-score in the test with p50p50 homodimer; 1.33 z-score with p52p52 homodimer; 1.55 z-score in test [1]; 1.35 z-score in [2]; 1.21 z-score with RELB subunit;p50 subunit. The binding signal in the test with RELB subunit;p52 subunit was 1.27 z-score; in test [3], 0.817 z-score; in test [4] it was 1.68 z-score.

Turning to GAAGTACCCCC, the binding signal in the test with RELARELA (p65 homodimer) was found to be 0.109 z-score; with p50p50 homodimer it was 1.25 z-score; in the test with p52p52 homodimer it was 0.815 z-score; in [1] it was 1.31 z-score; in [2], 1.14 z-score; in the test with RELB subunit;p50 subunit it was 1.27 z-score. Also, the binding signal with RELB subunit;p52 subunit is 1.33 z-score; in test [3], 0.887 z-score; in [4], 0.946 z-score.

Regarding GAGGTTCTCCC, the binding signal is 0.0177 z-score with RELARELA (p65 homodimer); 0.0309 z-score with p50p50 homodimer; -0.068 z-score with p52p52 homodimer; -0.00394 z-score in test [1]; -0.121 z-score in [2]; 0.333 z-score in the test with RELB subunit;p50 subunit. In addition, the binding signal with RELB subunit;p52 subunit is 0.107 z-score; in test [3], -0.166 z-score; in [4], -0.0434 z-score.

GGGGTTGTCCC: the binding signal in the test with RELARELA (p65 homodimer) came out at 2.19 z-score; in the test with p50p50 homodimer, 0.663 z-score; with p52p52 homodimer, 2.99 z-score; in [1] it was 1.73 z-score; in [2] it was 2.67 z-score; with RELB subunit;p50 subunit, 2.02 z-score. Further, the binding signal in the test with RELB subunit;p52 subunit was 1.88 z-score; in test [3], 1.31 z-score; in test [4] it was 2.32 z-score.

On to GAGAGGACCCC, for which the binding signal with RELARELA (p65 homodimer) was -0.845 z-score; in the test with p50p50 homodimer it was -0.858 z-score; with p52p52 homodimer, -0.455 z-score; in test [1], -0.636 z-score; in test [2], -0.537 z-score; with RELB subunit;p50 subunit it was -0.461 z-score. Moreover, the binding signal in the test with RELB subunit;p52 subunit is -0.392 z-score; in test [3] it was -0.607 z-score; in test [4], -0.571 z-score.

In the case of GGGGGTGCCCC, the binding signal worked out at 1.45 z-score in the test with RELARELA (p65 homodimer); 0.814 z-score in the test with p50p50 homodimer; 3.15 z-score in the test with p52p52 homodimer; 2.21 z-score in test [1]; 2.88 z-score in test [2]; 2.52 z-score with RELB subunit;p50 subunit. The binding signal with RELB subunit;p52 subunit came to 2.27 z-score; in test [3], 1.67 z-score; in test [4], 2.5 z-score.

In the case of CAATTGCTCCC, the binding signal with RELARELA (p65 homodimer) was -0.396 z-score; with p50p50 homodimer it was -0.852 z-score; with p52p52 homodimer, -0.46 z-score; in [1], -0.685 z-score; in test [2] it was -0.589 z-score; with RELB subunit;p50 subunit, -0.487 z-score. Besides, the results for the binding signal (with RELB subunit;p52 subunit; in test [3]; in test [4]) were -0.531 z-score, -0.849 z-score and -0.604 z-score, respectively.

Turning to AGATAAGTCCC, the binding signal with RELARELA (p65 homodimer) was 0.485 z-score; with p50p50 homodimer it was 1.11 z-score; with p52p52 homodimer, 0.806 z-score; in test [1], 1.13 z-score; in test [2], 0.806 z-score; with RELB subunit;p50 subunit, 1.2 z-score. Further, the binding signal with RELB subunit;p52 subunit was 0.954 z-score; in [3], 0.899 z-score; in test [4], 0.335 z-score.

Take AAATGAGTCCT: the binding signal with RELARELA (p65 homodimer) was -0.142 z-score; with p50p50 homodimer it was -1.04 z-score; with p52p52 homodimer, -0.602 z-score; in test [1] it was -0.991 z-score; in test [2], -0.866 z-score; with RELB subunit;p50 subunit, -0.889 z-score. Further, the binding signal in the test with RELB subunit;p52 subunit was -0.596 z-score; in test [3] it was -1.08 z-score; in [4], -0.769 z-score.

As to AGAGGTCTCCC, the binding signal with RELARELA (p65 homodimer) was 0.0815 z-score; in the test with p50p50 homodimer, -0.751 z-score; with p52p52 homodimer, -0.27 z-score; in test [1], -0.391 z-score; in test [2], -0.315 z-score; with RELB subunit;p50 subunit it was -0.0782 z-score. Moreover, the binding signal is -0.00582 z-score in the test with RELB subunit;p52 subunit, -0.507 z-score in test [3] and -0.363 z-score in [4].

On to CGAGGCTTCCT, for which the binding signal is -0.994 z-score in the test with RELARELA (p65 homodimer); -2.47 z-score in the test with p50p50 homodimer; -0.827 z-score with p52p52 homodimer; -1.09 z-score in test [1]; -1.19 z-score in test [2]; -1.31 z-score with RELB subunit;p50 subunit. Besides, the results for the binding signal (with RELB subunit;p52 subunit; in test [3]; in test [4]) were -1.05 z-score, -1.49 z-score and -1.05 z-score, respectively.

On to CAGGGTCCCCC, for which the binding signal with RELARELA (p65 homodimer) is -0.42 z-score; in the test with p50p50 homodimer, 0.876 z-score; in the test with p52p52 homodimer it was 0.451 z-score; in [1], 1.23 z-score; in test [2] it was 0.881 z-score; with RELB subunit;p50 subunit it was 1.22 z-score. Also, the values for the binding signal (in the test with RELB subunit;p52 subunit; in [3]; in [4]) were 1.39 z-score, 0.998 z-score and 0.408 z-score, respectively.

As for CAAGAGGTCCC, the binding signal is 1.23 z-score with RELARELA (p65 homodimer); -0.219 z-score with p50p50 homodimer; 0.0202 z-score with p52p52 homodimer; -0.152 z-score in test [1]; -0.417 z-score in test [2]; 0.271 z-score with RELB subunit;p50 subunit. Also, the binding signal was 0.113 z-score with RELB subunit;p52 subunit, -0.21 z-score in [3] and -0.201 z-score in test [4].

On to GAAAGTGTCCT, for which the binding signal in the test with RELARELA (p65 homodimer) is 0.0215 z-score; with p50p50 homodimer, -1.58 z-score; in the test with p52p52 homodimer, -0.464 z-score; in test [1], -0.843 z-score; in test [2], -0.45 z-score; in the test with RELB subunit;p50 subunit, -0.858 z-score. Also, the binding signal is -0.525 z-score in the test with RELB subunit;p52 subunit, -0.958 z-score in [3] and -0.375 z-score in test [4].
